Source: PubChem (National Center for Advancing Translational Sciences (NCATS))
TDP-43 yeast inh: qHTS of TDP-43 Inhibitors; AID 652104, 2013; hit rate 1.8% among 410,000; Potency, µM (titrated, usually from 46.1 µM), for inactives: at the top dose growth rescue (activation), actives largely listed as activators; TDP-43 expressing yeast growth rescue, BacTiter-Glo, 24 h; also: % of control where 0% means no effect; nearly all actives have a fitted effect of over 50% in size
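Readout is BacTiter-Glo luminescence of cell growth, so inhibitors register as activators. TDP-43-expressing yeast at OD600=0.02 in galactose medium, after raffinose pregrowth to mid-log, were incubated with compound for 24 hr at 30 deg C.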
FUS yeast rescue: qHTS for Suppressors of FUS Proteinopathy: Primary screen using FUS-linked yeast assay; S. cerevisiae FUS-expressing, growth rescue, OD600, 24 h; AID 1347120, 2019; hit rate 0.24% among 390,000; Potency, µM (titrated, usually from 76.6 µM), actives largely listed as activators;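 also: plate controls were DMSO vehicle for no effect and reference control for full effect; nearly all actives have a fitted effect of over 55% in size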
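Compound concentration series was pinned onto galactose-induced FUS-expressing yeast seeded at OD 0.005. Plates sat 24hr at 30C; absorbance at 600 nm gave growth. DMSO served as background control.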
aSyn yeast inh: qHTS of alpha-syn Inhibitors; Yeast expressing alpha-synuclein, growth rescue, BacTiter-Glo, 24 h; Potency, µM (titrated, usually from 46.1 µM), inactives show at the top dose growth rescue (activation), actives largely listed as activators; hit rate 0.14% among 370,000; also: % of control where 0% means no effect; nearly all actives have a fitted effect of over 65% in size
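Readout is rescue of growth in alpha-synuclein-expressing yeast, so inhibitors of toxicity appear as activators. Growth after 24 hr at 30 deg C in galactose medium is quantified by luminescence.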
Abeta yeast res: qHTS for compounds that reverse cellular toxicity of Amyloid beta (A-beta) peptide in yeast: Primary Screen | Potency, µM (highest dose often 46.1 µM), usual class: activators | hit rate 0.063% among 410,000 | yeast expressing A-beta42, growth rescue, OD600, 48 h; response scale: 0% DMSO, 100% iron-clioquinol control; also: nearly all actives have a fitted effect of over 55% in size
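Yeast growth medium received pinned compounds, then yeast cells expressing toxic A-beta were added; plates incubated at 30 C for 48 hr. Growth read as absorbance at 600 nm, normalized to DMSO and equimolar FeCl3 plus clioquinol controls.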
* hit, by the source's call; [ ] = dose if it differs, or a comment. Only some compounds are listed: those with a hit (about 2.1% of all), similar ones and a draw of the others. Calls follow the shape of the dose curve; as a rule, active = well fitted curve in the direction sought with a large enough effect; inconclusive = small, poorly fitted or top-dose-only effect, or another doubt; inactive = no such curve, though single readings can be large; an effect the other way counts as inactive or inconclusive. Potency is read from the fitted curve at half-maximal effect.

For COc1ccccc1-c1nnc(C2CCN(C(=O)c3cccc(Cl)c3)CC2)o1 the results were TDP-43 yeast inh 20µM*, FUS yeast rescue inactive and Abeta yeast res inactive.
Screening Cc1ccccc1NC1=C(Cl)C(=O)OC1OC(=O)c1ccccc1C (stereo not drawn) returned TDP-43 yeast inh 20µM*, FUS yeast rescue inactive, aSyn yeast inh 6% and Abeta yeast res inactive.
For Cc1cccc2sc(NC(=O)CN(C)S(=O)(=O)c3cccs3)nc12 the results were TDP-43 yeast inh 16µM*, FUS yeast rescue inactive, aSyn yeast inh 22% and Abeta yeast res inactive.
Screening CCOC(=O)[C@]12CCCC=C1N(CCC1=CCCCC1)C(=O)[C@H](CC(=O)NCCC(C)C)C2 returned TDP-43 yeast inh 25µM*, FUS yeast rescue inactive, aSyn yeast inh -18% and Abeta yeast res inactive.
Screening O=C(c1cnn(C(=O)c2ccco2)c1)c1cc(F)ccc1O returned TDP-43 yeast inh 28µM*, FUS yeast rescue inactive, aSyn yeast inh -11% and Abeta yeast res inactive.
COc1ccc(-c2cc(-c3ccccc3)c(C#N)c(S(C)=O)n2)cc1 (stereo not drawn) was read as TDP-43 yeast inh 18µM*, FUS yeast rescue inactive, aSyn yeast inh 6% and Abeta yeast res inactive.
Screening CC(C)CC(=O)Nc1ccc(S(=O)(=O)Nc2cc3c(cc2N2CCOCC2)n(C)c(=O)c(=O)n3C)cc1 returned TDP-43 yeast inh 8%, FUS yeast rescue inactive and Abeta yeast res inactive.
`O=C(c1ccc(CS(=O)(=O)c2c(Cl)cccc2Cl)o1)N1CCN(c2ccccc2)CC1` gave TDP-43 yeast inh 29%, FUS yeast rescue 28µM* and Abeta yeast res inactive.
Screening OC(COc1ccccc1)Cn1c2ccccc2c2ccccc21 (stereo not drawn) returned TDP-43 yeast inh 18µM*, aSyn yeast inh 22% and Abeta yeast res inconclusive.
Screening CC(=O)Nc1ccc(NC(=S)NC(=O)/C=C/c2ccco2)cc1 returned TDP-43 yeast inh -22%[1.82 µM], FUS yeast rescue inconclusive, aSyn yeast inh -4% and Abeta yeast res inactive.
`O=C(COC(=O)/C=C/c1ccc(F)cc1)NCC1CCCO1` (stereo not drawn) gave TDP-43 yeast inh 22%, FUS yeast rescue inactive, aSyn yeast inh 3% and Abeta yeast res inactive.
For Cc1cc(C(=O)CSc2nnnn2C)c(C)n1C1CC1 the results were TDP-43 yeast inh 5%, FUS yeast rescue inactive, aSyn yeast inh 6% and Abeta yeast res inactive.
CC1Cc2nc(SCC(=O)NCC3CCCO3)n(-c3ccccc3)c(=O)c2S1 (stereo not drawn) was read as TDP-43 yeast inh -2%, FUS yeast rescue inactive, aSyn yeast inh 22µM* and Abeta yeast res inactive.
Screening Cc1nc2ccc(NC(=O)Cc3ccc(Br)cc3)cc2s1 returned TDP-43 yeast inh -17%, FUS yeast rescue inactive, aSyn yeast inh -16% and Abeta yeast res inactive.
`O=C(Nc1cc(-c2nc3cc(Cl)ccc3o2)ccc1Cl)c1cc2ccccc2o1` gave TDP-43 yeast inh -9%, FUS yeast rescue inactive and Abeta yeast res inactive.
Screening Cc1noc(C)c1-c1ccc(C(=O)NCCc2ccccc2)c2occc12 returned TDP-43 yeast inh 32µM*, FUS yeast rescue inconclusive, aSyn yeast inh -19% and Abeta yeast res inactive.
For O=S(=O)(Nc1cccc(-c2ccc(N3CCCCC3)nn2)c1)c1cccs1 the results were TDP-43 yeast inh 11%, FUS yeast rescue inactive and Abeta yeast res inactive.
For CCOC(=O)c1nc(Nc2ccc(Cl)cc2)c2c(C)noc2n1 the results were TDP-43 yeast inh inconclusive, FUS yeast rescue inactive and Abeta yeast res inactive.
COc1ccc(C(O)c2nc(-c3ccc(C)c(C)c3)cs2)cc1 (stereo not drawn) was read as TDP-43 yeast inh inconclusive, FUS yeast rescue inactive, aSyn yeast inh 10µM* and Abeta yeast res inactive.
For O=C1CN(C(=O)c2ccc(S(=O)(=O)N3CCCC3)cc2)C(c2ccccc2)c2cc(Cl)ccc2N1 (stereo not drawn) the results were TDP-43 yeast inh 12%, FUS yeast rescue inconclusive and Abeta yeast res inactive.
Cc1ccc(OCCn2cnc3cc([N+](=O)[O-])ccc3c2=O)cc1 was read as TDP-43 yeast inh 10µM*, FUS yeast rescue inactive, aSyn yeast inh 7% and Abeta yeast res inactive.
Screening O=C(c1ccc(F)c(F)c1)N1CCC(Oc2cccnc2)CC1 returned FUS yeast rescue inactive.
`COc1ccc(C(=O)NC2CCCc3ccccc32)cc1Br` (stereo not drawn) gave TDP-43 yeast inh 14µM*, FUS yeast rescue inactive, aSyn yeast inh 3% and Abeta yeast res inactive.
`C[C@H](CO)N1C[C@H](C)[C@@H](CN(C)C(=O)Nc2ccc3c(c2)OCO3)Oc2ccc(NC(=O)Cc3ccccc3)cc2C1=O` gave TDP-43 yeast inh 1%, FUS yeast rescue inactive, aSyn yeast inh 8% and Abeta yeast res inactive.
For S=C(Nc1ccccc1)Nc1cccc(Br)c1 the results were TDP-43 yeast inh 15%, FUS yeast rescue inactive, aSyn yeast inh -8% and Abeta yeast res inactive.
O=C(CSc1nnc(-c2ccco2)n1-c1ccc(Cl)cc1)Nc1ccc(S(=O)(=O)Nc2nccs2)cc1 was read as FUS yeast rescue 25µM*.
Cc1cccc(Cn2c(CN3CCCC(C)C3)nc3c2c(=O)n(C)c(=O)n3C)c1 (stereo not drawn) was read as TDP-43 yeast inh 6%, FUS yeast rescue inactive and Abeta yeast res inactive.
For COC(=O)[C@]12CCCCC=C1N(Cc1ccc(OC)cc1)C(=O)[C@@H]2CC(=O)N1CCOCC1 the results were FUS yeast rescue inactive.
CCOc1ccc(C2C(C(=O)Nc3ccccc3)=C(C)Nc3nc(-c4ccccc4Cl)nn32)cc1OC (stereo not drawn) was read as TDP-43 yeast inh 0%, FUS yeast rescue 32µM* and Abeta yeast res inactive.
Screening O=C(c1ccc(CS(=O)(=O)c2c(Cl)cccc2Cl)o1)N1CCCC1 returned TDP-43 yeast inh 14%, FUS yeast rescue inactive, aSyn yeast inh -8% and Abeta yeast res inactive.
For COc1ccc(-c2csc3ncnc(N4CCN(c5ccccc5)CC4)c23)cc1 the results were TDP-43 yeast inh 11µM*, FUS yeast rescue inactive, aSyn yeast inh 15% and Abeta yeast res inactive.
Screening CN1CCN(C(c2ccccn2)c2cc(Cl)c3cccnc3c2O)CC1 (stereo not drawn) returned TDP-43 yeast inh -61%, FUS yeast rescue inactive, aSyn yeast inh inconclusive and Abeta yeast res inactive.
Cc1ccc(NCc2ccc([N+](=O)[O-])s2)cc1 was read as TDP-43 yeast inh 11µM*, FUS yeast rescue inactive, aSyn yeast inh 17% and Abeta yeast res inactive.
Screening CCOC(=O)C1=C(c2ccccc2)NC(=S)NC1c1ccc(C)c([N+](=O)[O-])c1 (stereo not drawn) returned TDP-43 yeast inh 6%, aSyn yeast inh -4% and Abeta yeast res inactive.
Screening CCCCCC(=O)NC1CCCCN(Cc2ccccc2C)C1=O (stereo not drawn) returned FUS yeast rescue inactive.
